Among the data in PubChem BioAssay are composite z-score and z-score values, retold here.

Molecules are shown by their SMILES. Active and inactive are the calls of the source. Unless noted, the rule behind the calls is not given here.

Assay [1] is described as follows: anti-His antibody binders, primary screen, artefact control for SMM control protein annotation, biochemical, small-molecule microarray, 635 nm fluorescence (AID 1128).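 Note: score merges feature fluorescence with signal-to-noise for each printed compound spot.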 The conditions noted are these: anti-His Alexa647 antibody binding, higher = more signal.
The subject of assay [2] is Human papillomavirus type 1a E7 protein (residues 1-88). Description: HPV1a E7 small-molecule binders, primary screen, biochemical, small-molecule microarray, residues 1-88, 635 nm (AID 1129). The conditions noted are these: small-molecule microarray binding, fluorescence 635 nm; higher = more signal.
Assay [3] concerns the target Focal adhesion kinase 1 (Homo sapiens) (UniProt Q05397). Description: small-molecule microarray binders of FAK, primary screen, biochemical, 635/667 nm fluorescence, BSA, DTT (AID 1130).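 Note: composite of spot emission at 667 nm and signal to noise over triplicate slides.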 As to conditions: PTK2 binding, 635 nm fluorescence, higher = more signal.
Assay [4] has as its system Fibrinogen (Alexa647-labelled). Description: fibrinogen binders on compound microarrays, profiling panel, artefact control for SMM control-protein annotation, biochemical, small-molecule microarray, 635/667 nm fluorescence (AID 1131).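 Note: z-score merges 667 nm fluorescence with per-spot signal-to-noise over triplicate slides.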 As to conditions: fibrinogen-A647 binding fluorescence, higher = more signal.
Assay [5] deals with Follistatin (Homo sapiens) (UniProt P19883). Nature of the assay: follistatin binders on small-molecule microarrays, primary screen, biochemical, small-molecule microarray, 635/667 nm fluorescence (AID 1132). The conditions noted are these: FST binding, 635 nm fluorescence, higher = more signal.
The target of assay [6] is Fibroblast growth factor 2 (Homo sapiens) (UniProt P09038). Description: FGF2 binders on small-molecule microarrays, primary screen, biochemical, small-molecule microarray, 635/667 nm fluorescence (AID 1133). As to conditions: small-molecule microarray binding, FGF2, fluorescence 635/667; higher = more signal.
Assay [7] is described as follows: mitochondrial membrane potential change in A549 cells, profiling panel, cell-based, JC-1 fluorescence, basal, 24 h, 100 nL (AID 1138).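 Note: A549 lung adenocarcinoma cells under basal conditions with no added stimulus; test concentration not given here.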 As to conditions: higher = more signal.
The next assay has as its system Lefty1. Nature of the assay: Lefty1 binders on small-molecule microarrays, primary screen, biochemical, small-molecule microarray, 635/667 nm fluorescence (AID 1139). As to conditions: small-molecule microarray binding, fluorescence 635/667; higher = more signal.
In assay [8] the test system is wheat germ agglutinin (Triticum aestivum), Alexa647-labelled. Nature of the assay: wheat germ agglutinin binders on compound microarrays, profiling panel, artefact control for SMM control-protein annotation, biochemical, small-molecule microarray, 635/667 nm fluorescence (AID 1140).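 Note: score merges 667 nm feature emission with signal to noise over triplicate slides.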 The conditions noted are these: WGA-A647 binding, 635 nm fluorescence, higher = more signal.

The target of assay [9] is Luciferin 4-monooxygenase (Photinus pyralis) (UniProt P08659). Description: firefly luciferase enzyme inhibitors, primary screen, biochemical, luminescence, purified enzyme, 2006 set (AID 1141).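 Note: cell-free assay with purified firefly luciferase at 100 ng per well in PBS; test concentration not given here.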 The conditions noted are these: SteadyGlo luminescence, 30 min, higher = more signal, called active from +8 up or from −8 down.
The test system of assay [10] is Wnt5a (protein binding on small-molecule microarray). Nature of the assay: Wnt5a binders on small-molecule microarray, primary screen, biophysical, 635/667 nm fluorescence (AID 1142).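 Note: fluorescence read at 667 nm with signal to noise per printed feature.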 As to conditions: 635 nm fluorescence, higher = more signal.
Assay [11] is described as follows: cell viability in Huh7 cells, primary screen, cytotoxicity control for HCV replication inhibitor project, CellTiter-Glo luminescence, basal, 48 h (AID 1143).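 Note: Huh7 hepatoma cells carrying a hepatitis C replication reporter with no stimulus; test concentration not given here.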 As to conditions: Huh7 HCV replicon, higher = more signal, called active from +8 up or from −8 down.
A short description of assay [12]: P. aeruginosa biofilm formation inhibitors, primary screen, PAO1 strain, BacTiter-Glo luminescence, LB-PBS (AID 1144). As to conditions: 12 h, higher = more signal.
Assay [13] is described as follows: CREB reporter modulators without forskolin, primary screen, cell-based, PC12, CRE-LacZ reporter, unstimulated (AID 1145). As to conditions: no forskolin, luminescence, 4.5 h, higher = more signal, called active from +8 up or from −8 down.
The nature of assay [14]: CREB reporter modulators under forskolin, primary screen, cell-based, PC12, CRE-LacZ reporter, forskolin-stimulated (AID 1146).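 Note: PC12 cells with 6xCRE LacZ reporter stimulated by forskolin 10 µM; beta-galactosidase reporter signal reflecting CREB driven transcription.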 As to conditions: luminescence, 4.5 h, higher = more signal, called active from +8 up or from −8 down.
The target in assay [15] is Streptavidin (Streptomyces avidinii) (UniProt P22629). Nature of the assay: streptavidin binders on small-molecule microarray, primary screen, artefact control for SMM compound annotation, biophysical, 635/667 nm fluorescence (AID 1147).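 Note: signal reflects streptavidin binding to arrayed compounds as a control protein.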 The conditions noted are these: streptavidin binding, higher = more signal.
A short description of assay [16]: small-molecule binders of probe aInhba, primary screen, biochemical, small-molecule microarray, 635/667 nm fluorescence (AID 1148).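 Note: score merges 667nm spot fluorescence with signal-to-noise for antibody binding to printed compounds.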 As to conditions: higher = more signal.
Assay [17] concerns the target Torsin-1A (Homo sapiens) (UniProt O14656). Description: torsin A binders from cell lysate, primary screen, small-molecule microarray, wild-type, 635/667 nm (AID 1149). As to conditions: COS7 hTOR1A-WT lysate, 635 nm fluorescence, higher = more signal.
Assay [18] shares this target. Description: small-molecule binders of mutant TOR1A in lysate, primary screen, cell lysate, small-molecule microarray, COS7 lysate, 635/667 nm fluorescence (AID 1150).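 Note: score pools 667 nm emission and signal to noise measuring lysate protein binding.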 The conditions noted are these: COS7 hTOR1A mutant lysate, 635 nm fluorescence, higher = more signal.
Assay [19] has as its system Sonic hedgehog protein (Shh). Nature of the assay: small-molecule binders of Shh protein, primary screen, biochemical, small-molecule microarray, 635/667 nm fluorescence (AID 1151).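 Note: Shh protein binding to compounds spotted on small-molecule microarray slides; score combines spot fluorescence intensity with signal-to-noise across triplicate slides.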 The conditions noted are these: small-molecule microarray binding, 635 nm fluorescence; higher = more signal.

Sequence of Fibroblast growth factor 2 (Homo sapiens) (P09038 whole entry, looked up): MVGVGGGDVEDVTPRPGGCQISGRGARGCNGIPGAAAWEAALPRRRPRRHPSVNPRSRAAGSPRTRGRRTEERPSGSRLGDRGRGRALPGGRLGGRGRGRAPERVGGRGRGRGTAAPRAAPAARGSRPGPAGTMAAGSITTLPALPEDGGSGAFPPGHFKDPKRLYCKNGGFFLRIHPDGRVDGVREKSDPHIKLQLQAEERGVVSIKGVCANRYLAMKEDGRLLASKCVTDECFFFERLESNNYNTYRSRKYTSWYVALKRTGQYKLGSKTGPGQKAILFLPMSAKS
Sequence of Torsin-1A (Homo sapiens) (O14656 whole entry, looked up): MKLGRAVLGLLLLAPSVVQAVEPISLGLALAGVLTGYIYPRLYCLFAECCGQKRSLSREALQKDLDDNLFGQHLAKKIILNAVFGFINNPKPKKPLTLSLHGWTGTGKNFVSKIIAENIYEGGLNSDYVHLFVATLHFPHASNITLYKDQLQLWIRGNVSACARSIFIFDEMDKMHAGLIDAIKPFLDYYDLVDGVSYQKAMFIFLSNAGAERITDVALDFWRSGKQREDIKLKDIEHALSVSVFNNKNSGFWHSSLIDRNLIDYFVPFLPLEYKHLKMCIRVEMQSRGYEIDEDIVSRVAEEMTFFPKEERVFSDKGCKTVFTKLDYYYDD
Sequence of Luciferin 4-monooxygenase (Photinus pyralis) (P08659 whole entry, looked up): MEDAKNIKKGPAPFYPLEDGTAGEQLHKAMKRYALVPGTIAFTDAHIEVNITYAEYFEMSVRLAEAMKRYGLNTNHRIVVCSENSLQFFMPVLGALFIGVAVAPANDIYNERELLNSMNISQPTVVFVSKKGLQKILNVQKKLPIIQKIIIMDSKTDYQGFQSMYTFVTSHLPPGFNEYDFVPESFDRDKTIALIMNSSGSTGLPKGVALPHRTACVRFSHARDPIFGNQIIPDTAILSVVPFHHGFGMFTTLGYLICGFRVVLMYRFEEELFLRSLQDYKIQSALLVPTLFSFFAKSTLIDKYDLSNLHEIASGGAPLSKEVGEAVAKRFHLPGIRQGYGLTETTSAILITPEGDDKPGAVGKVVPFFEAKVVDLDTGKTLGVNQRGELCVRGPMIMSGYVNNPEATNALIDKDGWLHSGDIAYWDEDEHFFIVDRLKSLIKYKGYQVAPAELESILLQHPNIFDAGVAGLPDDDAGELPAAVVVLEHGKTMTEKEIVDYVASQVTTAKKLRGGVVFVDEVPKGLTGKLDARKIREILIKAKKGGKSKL
Sequence of Focal adhesion kinase 1 (Homo sapiens) (Q05397 whole entry, looked up): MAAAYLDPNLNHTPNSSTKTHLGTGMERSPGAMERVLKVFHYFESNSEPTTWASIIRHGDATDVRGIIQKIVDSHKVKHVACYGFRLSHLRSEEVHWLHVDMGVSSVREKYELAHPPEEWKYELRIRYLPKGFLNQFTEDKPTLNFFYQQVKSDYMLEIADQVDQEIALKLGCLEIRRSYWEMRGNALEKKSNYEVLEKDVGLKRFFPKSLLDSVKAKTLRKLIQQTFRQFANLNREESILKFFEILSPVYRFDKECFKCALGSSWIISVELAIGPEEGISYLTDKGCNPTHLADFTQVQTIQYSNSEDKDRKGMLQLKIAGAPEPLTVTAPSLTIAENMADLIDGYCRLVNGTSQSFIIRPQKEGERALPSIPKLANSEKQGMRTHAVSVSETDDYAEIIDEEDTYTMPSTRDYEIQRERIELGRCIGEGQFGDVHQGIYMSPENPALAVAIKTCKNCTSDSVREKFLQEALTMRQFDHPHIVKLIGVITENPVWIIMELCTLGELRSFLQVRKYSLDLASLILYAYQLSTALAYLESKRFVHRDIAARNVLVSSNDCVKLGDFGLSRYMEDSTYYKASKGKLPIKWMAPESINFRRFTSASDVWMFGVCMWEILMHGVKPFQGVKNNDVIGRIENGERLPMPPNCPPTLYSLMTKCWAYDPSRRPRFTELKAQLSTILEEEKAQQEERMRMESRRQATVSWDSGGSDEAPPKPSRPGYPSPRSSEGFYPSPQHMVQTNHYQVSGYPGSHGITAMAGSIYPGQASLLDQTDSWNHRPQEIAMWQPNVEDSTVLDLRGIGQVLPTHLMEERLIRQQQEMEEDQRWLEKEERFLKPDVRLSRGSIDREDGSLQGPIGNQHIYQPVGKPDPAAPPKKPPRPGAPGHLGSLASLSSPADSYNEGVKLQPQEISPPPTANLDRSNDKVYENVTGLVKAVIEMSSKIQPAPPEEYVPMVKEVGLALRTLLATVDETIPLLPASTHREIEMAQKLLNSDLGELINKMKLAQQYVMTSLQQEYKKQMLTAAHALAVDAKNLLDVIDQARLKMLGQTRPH
Sequence of Follistatin (Homo sapiens) (P19883 whole entry, looked up): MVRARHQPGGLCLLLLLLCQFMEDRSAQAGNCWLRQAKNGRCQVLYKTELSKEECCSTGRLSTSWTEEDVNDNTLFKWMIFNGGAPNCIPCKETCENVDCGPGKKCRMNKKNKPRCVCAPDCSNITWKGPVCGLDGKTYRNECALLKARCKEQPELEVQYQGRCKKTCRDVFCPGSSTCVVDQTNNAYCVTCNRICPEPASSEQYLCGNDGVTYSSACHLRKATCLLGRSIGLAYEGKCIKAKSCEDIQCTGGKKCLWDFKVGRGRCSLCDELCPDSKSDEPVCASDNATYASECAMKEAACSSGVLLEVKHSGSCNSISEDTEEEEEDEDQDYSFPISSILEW
Sequence of Streptavidin (Streptomyces avidinii) (P22629 whole entry, looked up): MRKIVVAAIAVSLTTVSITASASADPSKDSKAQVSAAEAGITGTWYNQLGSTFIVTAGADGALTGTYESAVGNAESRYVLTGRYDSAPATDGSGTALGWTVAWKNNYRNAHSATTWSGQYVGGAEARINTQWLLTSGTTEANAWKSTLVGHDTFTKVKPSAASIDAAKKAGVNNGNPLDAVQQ

For the molecule `COCC1=C([C@H](O)CCc2ccccc2)[C@H](CO)[C@@H]2C(=O)N(Cc3ccccc3)C(=O)[C@@H]2C1`, the composite z-score in [1] was -0.219; in assay [2], -0.0814; in assay [3] it was 0.0916; in assay [4], 0.292; in assay [5], 0.444; in [6], 0.0451. The composite z-score is 0.448 in the assay on Lefty1; 0.131 in assay [8]; 0.0713 in [10]; -0.0218 in [15]; -0.0759 in assay [16]; -0.305 with Torsin-1A (Homo sapiens) [17]. The composite z-score with Torsin-1A (Homo sapiens) [18] turned out to be 0.767; in assay [19] it was 1.03. Besides, the z-score is 0.68 in [7]; 0.24 (inactive) in assay [9]; -0.979 (inactive) in [11]; -0.771 (inactive) in assay [12]; 0.586 (inactive) in assay [13]; -0.0417 (inactive) in [14].

As to `[N-]=[N+]=NCc1ccccc1[C@H]1OC(c2ccc(OCCCO)cc2)=N[C@@]1(Cc1ccccc1)C(=O)NCC(O)CO` (stereo not given in full), the composite z-score was 1.86 in assay [1]; 1.25 in [2]; 1.08 in assay [3]; 0.726 in assay [4]; 0.474 in assay [5]; -0.0723 in assay [6]. Also, the composite z-score in the assay on Lefty1 is -0.994; in assay [8], 0.486; in [10], 0.11; in [15] it was 0.496; in assay [16] it was 0.296; with Torsin-1A (Homo sapiens) [17], 0.379. The values for the composite z-score (with Torsin-1A (Homo sapiens) [18]; in assay [19]) were 0.894 and -0.76, respectively. Moreover, the z-score in [7] is 1.2; in assay [9], 0.142 (inactive); in [11] it was -2.11 (inactive); in assay [12], -0.737 (inactive); in assay [13], 0.96 (inactive); in [14] it was 0.452 (inactive).

In the case of `O=C1OCCC=C[C@H]2OC34C=CCN(c5ccc6ccccc6c5)C(=O)[C@H]3N(CCCCCCO)C(=O)[C@@H]4C12` (stereo not given in full), the composite z-score was -0.365 in assay [1]; -0.992 in [2]; -0.0504 in assay [3]; -0.771 in assay [4]; -0.761 in assay [5]; -0.97 in assay [6]. In addition, the composite z-score in the assay on Lefty1 is -0.61; in [8] it was -0.451; in [10] it was -0.315; in [15], -1.1; in assay [16], -0.179; in the assay with Torsin-1A (Homo sapiens) [17], 2.39. Besides, the composite z-score in the assay with Torsin-1A (Homo sapiens) [18] was 2.75; in [19] it was -0.305. The z-score is 1.48 in [7]; -1.2 (inactive) in assay [9]; -0.211 (inactive) in assay [11]; -0.0556 (inactive) in assay [12]; 0.0605 (inactive) in [13]; 0.771 (inactive) in assay [14].

As to `COCCOC(=O)N1C(=O)[C@@]2(c3cc(C#Cc4ccc(OC)cc4)ccc31)[C@H](c1ccc(O)cc1)N1[C@H](c3ccccc3)[C@H](c3ccccc3)OC(=O)[C@H]1[C@@H]2C(=O)N1CCN(c2ncccn2)CC1`, the composite z-score was determined as 1.23 in assay [1]; 1.18 in assay [2]; 0.351 in [3]; 0.624 in assay [4]; 1.36 in assay [5]; 0.712 in assay [6]. The composite z-score in the assay on Lefty1 is 0.604; in assay [8], 0.584; in assay [10], -0.0114; in assay [15], 0.0875; in assay [16], 0.199; with Torsin-1A (Homo sapiens) [17], 0.487. Besides, the results for the composite z-score (with Torsin-1A (Homo sapiens) [18]; in [19]) were 0.651 and 0.982, respectively. Further, the z-score in assay [7] is -0.863; in assay [9], 0.384 (inactive); in assay [11] it was -0.949 (inactive); in assay [12], -0.166 (inactive); in assay [13], -0.114 (inactive); in assay [14], 0.75 (inactive).

For the molecule `O=C1O[C@@H](c2ccccc2)[C@@H](c2ccccc2)N2[C@@H](c3ccccc3OCCO)[C@]3(C(=O)Nc4ccc(C#CC5(O)CCCCCC5)cc43)[C@@H](C(=O)NC[C@H](O)c3ccccc3)[C@H]12`, the composite z-score in [1] was 1.82; in assay [2] it was 1.2; in assay [3], 1.03; in assay [4], -0.51; in assay [5], 1.17; in assay [6], 0.106. For the same molecule, the composite z-score was 1.54 in the assay with Lefty1; 1.21 in assay [8]; 0.602 in assay [10]; 0.329 in assay [15]; 1.09 in assay [16]; -0.179 in the assay with Torsin-1A (Homo sapiens) [17]. In addition, the composite z-score with Torsin-1A (Homo sapiens) [18] came to 0.251; in assay [19] it was 2.17. The z-score was -1.15 in assay [7]; -0.215 (inactive) in assay [9]; -6.25 (inactive) in [11]; 0.813 (inactive) in [12]; 0.0776 (inactive) in assay [13]; 1.12 (inactive) in assay [14].
